In PubChem BioAssay (EPA / NIEHS):
Several values for one entry are separate records, joined by “and”; a condition that tells them apart may be missing. Equal entries are not always repeated. Inconclusive results are not listed. More than one record can exist for a structure, and the calls need not agree. Activity calls are given as the source filed them. How the source made its calls: active means hit-call score of the fitted dose curve at least 0.9, where 1 is the maximum; inconclusive means response in the unintended direction; inactive means score below 0.9.

Experiments:
NCBI gene 100848466 = assay: NVS_NR_bPR: NovaScreen (NVS) Nuclear Receptor Binding Assay for bovine Progextron Receptor (PR) (AID 2283343);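 on AC50: actives lower bound radioligand signal below DMSO meaning displacement of the label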
Outline: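 Competitive radioligand binding with membranes from bovine uterus, scintillation read-out at 18 h post-dose. Compounds first tested in duplicate at 25 uM, then actives in concentration series; loss-of-signal relative to DMSO.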

[1] = target: bovine Estrogen Receptor (ER), ESR1 (gene 407238) (UniProt P49884); assay: NVS_NR_bER: NovaScreen (NVS) Nuclear Receptor Binding Assay for bovine Estrogen Receptor (ER) (AID 2283345);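 further: actives lower the bound radioligand count which means they displace the ER ligand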
bovine Estrogen Receptor (ER), ESR1 (gene 407238), sequence (P49884 whole entry, looked up): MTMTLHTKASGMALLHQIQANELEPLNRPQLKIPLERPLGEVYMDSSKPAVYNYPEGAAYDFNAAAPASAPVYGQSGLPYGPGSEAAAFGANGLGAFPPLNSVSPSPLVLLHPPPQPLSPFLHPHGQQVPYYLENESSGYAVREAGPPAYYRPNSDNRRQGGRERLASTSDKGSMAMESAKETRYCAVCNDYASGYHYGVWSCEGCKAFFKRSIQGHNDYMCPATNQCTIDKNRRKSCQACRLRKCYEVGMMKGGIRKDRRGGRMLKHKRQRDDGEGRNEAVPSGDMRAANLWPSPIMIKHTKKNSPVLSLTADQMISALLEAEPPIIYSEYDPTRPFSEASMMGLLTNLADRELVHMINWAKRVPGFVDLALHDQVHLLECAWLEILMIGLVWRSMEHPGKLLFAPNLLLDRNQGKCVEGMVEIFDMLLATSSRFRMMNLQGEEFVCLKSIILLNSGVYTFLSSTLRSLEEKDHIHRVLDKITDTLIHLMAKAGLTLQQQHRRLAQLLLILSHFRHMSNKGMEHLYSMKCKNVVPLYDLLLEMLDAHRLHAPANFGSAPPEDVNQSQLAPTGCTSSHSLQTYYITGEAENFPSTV
Outline: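 Scintillation counting of displaced radioligand gave the readout; bovine uterine membrane extract supplied the receptor. Measured 18 h post-dose, normalized to DMSO baseline. Single 25 uM duplicate screen preceded concentration-response follow-up.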

[2] = target: Estrogen receptor (Homo sapiens) (UniProt P03372); assay: OT_ER_ERaERa_0480: Odyssey Thera (OT) 8-hour HEK293T Protein-Complementation Assay for Estrogen Receptor-alpha/-alpha Homodimer (AID 2283351);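 further: rise in fluorescence from reassembled reporter fragments on ERα LBD homodimer in nucleus or whole cell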
Estrogen receptor (Homo sapiens), sequence (P03372 whole entry, looked up, the tested form may be a part): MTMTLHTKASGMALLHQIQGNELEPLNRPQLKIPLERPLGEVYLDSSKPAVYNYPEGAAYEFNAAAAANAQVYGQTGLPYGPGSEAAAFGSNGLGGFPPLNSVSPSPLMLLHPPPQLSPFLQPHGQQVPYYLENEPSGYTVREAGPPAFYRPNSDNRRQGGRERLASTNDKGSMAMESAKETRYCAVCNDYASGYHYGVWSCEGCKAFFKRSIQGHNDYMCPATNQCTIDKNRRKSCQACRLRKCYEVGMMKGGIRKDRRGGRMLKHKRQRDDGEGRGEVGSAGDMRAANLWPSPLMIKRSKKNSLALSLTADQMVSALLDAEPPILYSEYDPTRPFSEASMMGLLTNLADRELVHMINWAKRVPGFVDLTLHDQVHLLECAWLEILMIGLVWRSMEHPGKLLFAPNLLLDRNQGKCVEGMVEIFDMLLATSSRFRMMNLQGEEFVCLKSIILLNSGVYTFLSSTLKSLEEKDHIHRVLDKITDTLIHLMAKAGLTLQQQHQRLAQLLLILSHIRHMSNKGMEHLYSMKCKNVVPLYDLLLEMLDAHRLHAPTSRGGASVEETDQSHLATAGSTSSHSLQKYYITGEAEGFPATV
Outline: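 Cells were treated for 8 hours, then imaged on a laser scanning plate cytometer. Complementation of reporter fragments fused to the human ERα ligand-binding domain (residues 310-547) in HEK293T gave fluorescence, and gain of signal over vehicle was fitted.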

[3] = target: T1, Estrogen receptor (Homo sapiens) + Estrogen receptor beta (Homo sapiens) (UniProt P03372+Q92731); assay: OT_ER_ERaERb_0480: Odyssey Thera (OT) 8-hour HEK293T Protein-Complementation Assay for Estrogen Receptor-alpha/-beta Heterodimer (AID 2283352)
T1 sequence (P03372 whole entry, looked up, the tested form may be a part): as above
T1 sequence (Q92731 whole entry, looked up, the tested form may be a part): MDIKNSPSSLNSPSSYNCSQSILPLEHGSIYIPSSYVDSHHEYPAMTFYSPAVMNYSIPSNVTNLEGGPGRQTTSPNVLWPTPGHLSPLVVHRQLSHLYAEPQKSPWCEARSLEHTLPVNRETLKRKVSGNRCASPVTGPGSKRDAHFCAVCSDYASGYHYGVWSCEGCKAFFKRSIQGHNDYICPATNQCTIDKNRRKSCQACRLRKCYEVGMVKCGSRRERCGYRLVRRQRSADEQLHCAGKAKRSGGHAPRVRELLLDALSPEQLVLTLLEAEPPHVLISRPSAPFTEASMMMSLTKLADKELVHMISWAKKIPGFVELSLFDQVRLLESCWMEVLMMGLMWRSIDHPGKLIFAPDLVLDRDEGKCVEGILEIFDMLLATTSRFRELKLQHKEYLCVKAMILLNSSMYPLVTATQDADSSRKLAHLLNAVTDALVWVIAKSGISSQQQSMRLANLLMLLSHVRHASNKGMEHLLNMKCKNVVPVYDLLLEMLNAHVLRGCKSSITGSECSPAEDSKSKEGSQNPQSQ
Outline: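 Fluorescence increase from reconstituted reporter fragments, quantified by laser scanning cytometer, reflects ER-alpha/ER-beta heterodimer formation in human HEK293T cells. Exposure 8 h; positive-direction fitting against DMSO vehicle.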

[4] = target: T1, Estrogen receptor (Homo sapiens) + Estrogen receptor beta (Homo sapiens); assay: OT_ER_ERaERb_1440: Odyssey Thera (OT) 24-hour HEK293T Protein-Complementation Assay for Estrogen Receptor-alpha/-beta Homodimer (AID 2283356);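 further: heteromer of ER alpha and ER beta binding domains; hits raise reporter fluorescence and both agonists and antagonists give an increase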
Outline: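 Fragment complementation between ER alpha (310-547) and ER beta (263-489) ligand-binding domains in HEK293T cells; signal read 24 h post-dosing by laser scanning cytometer. Gain of fluorescence relative to DMSO fitted.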

[5] = target: Estrogen receptor beta (Homo sapiens) (UniProt Q92731); assay: OT_ER_ERbERb_0480: Odyssey Thera (OT) 8-hour HEK293T Protein-Complementation Assay for Estrogen Receptor-beta/-beta Homodimer (AID 2283357);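 further: active means signal gain over DMSO baseline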
Estrogen receptor beta (Homo sapiens), sequence (Q92731 whole entry, looked up, the tested form may be a part): as above
Outline: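 ER-beta LBD homodimer PCA stably expressed in HEK293T; 8 h compound exposure, then formaldehyde fixation and Draq5 staining. Gain in nuclear/cytoplasmic fluorescence intensity versus DMSO vehicle, read on laser scanning cytometer.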

[6] = target: human Constitutive Androstane Receptor (CAR), NR1I3 (gene 9970) (UniProt Q14994); assay: NVS_NR_hCAR_Antagonist: NovaScreen (NVS) Nuclear Receptor Binding Assay for human Constitutive Androstane Receptor Antagonism (CAR) (AID 2283344)
human Constitutive Androstane Receptor (CAR), NR1I3 (gene 9970), sequence (Q14994 whole entry, looked up): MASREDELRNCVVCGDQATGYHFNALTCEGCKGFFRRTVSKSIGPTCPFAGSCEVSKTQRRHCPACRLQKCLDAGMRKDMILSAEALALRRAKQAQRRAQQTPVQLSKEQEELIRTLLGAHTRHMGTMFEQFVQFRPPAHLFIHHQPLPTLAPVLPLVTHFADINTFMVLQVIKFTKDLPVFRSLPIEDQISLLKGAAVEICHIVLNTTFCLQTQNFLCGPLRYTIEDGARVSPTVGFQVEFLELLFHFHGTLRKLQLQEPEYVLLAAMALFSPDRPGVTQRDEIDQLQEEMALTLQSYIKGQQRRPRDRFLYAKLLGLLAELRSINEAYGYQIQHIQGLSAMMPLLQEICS
Outline: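 Single 25 uM duplicate primary screen, with concentration-series follow-up on actives. Cell-free binding format run in antagonist mode, TR-FRET signal taken 1 h post-dose; activity is signal loss relative to DMSO.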

[7] = target: Estrogen receptor (Homo sapiens) (UniProt P03372); assay: NVS_NR_hER: NovaScreen (NVS) Nuclear Receptor Binding Assay for human Estrogen Receptor (ER) (AID 2283348)
Outline: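 Cell-free MCF7-derived ER preparation, specific radioligand displaced by test compound, read by scintillation counting 18 h post-dosing. Duplicate single-point 25 uM screen, then concentration-response confirmation; DMSO baseline.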

[8] = target: rat Glycine Receptor, Strychnine-sensitive (GlyRStrySens), Glra1 (gene 25674) (UniProt P07727); assay: NVS_LGIC_rGlyRStrySens: NovaScreen (NVS) Ligand-Gated Ion Channel Assay for rat Glycine Receptor, Strychnine-sensitive (GlyRStrySens) (AID 2283341)
Outline: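 Radioligand displacement on rat spinal cord membranes, 1 hr, filter scintillation read-out. Single-concentration duplicate screen at 25 uM; chemicals meeting threshold (e.g., 30% inhibition) rerun in concentration-response up to 50 uM. Loss of binding fitted versus DMSO.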

[9] = NVS_IC_rCaBTZCHL: NovaScreen (NVS) Ion Channel Assay for Calcium Channel, Type L, Benzothiazepine Site (CaBTZCHL) (AID 2283337)
Outline: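 Test chemicals were added to rat cortical membranes and incubated 1.5 h with a tritiated or iodinated radioligand for the benzothiazepine site. Bound ligand was separated by filtration and counted. Actives from the 25 uM duplicate screen were retested in concentration series.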

[10] = target: rat Peripheral-type Benzodiazepine Receptor (PBR), Tspo (gene 24230) (UniProt P16257); assay: NVS_MP_rPBR: NovaScreen (NVS) Membrane Protein Assay for rat Peripheral-type Benzodiazepine Receptor (PBR) (AID 2283335)
rat Peripheral-type Benzodiazepine Receptor (PBR), Tspo (gene 24230), sequence (P16257 whole entry, looked up): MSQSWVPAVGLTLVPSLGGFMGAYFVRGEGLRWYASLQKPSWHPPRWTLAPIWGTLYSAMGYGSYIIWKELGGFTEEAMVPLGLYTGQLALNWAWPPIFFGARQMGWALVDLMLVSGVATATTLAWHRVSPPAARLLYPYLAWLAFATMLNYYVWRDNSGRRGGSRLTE
Outline: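 Competitive displacement of specific radioligand from rat kidney membrane PBR, read by filtration and scintillation after 1 h. Compounds first tested at 25 uM in duplicate, then in concentration series; signal loss relative to DMSO.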

[11] = target: Estrogen receptor (Homo sapiens) (UniProt P03372); assay: OT_ER_ERaERa_1440: Odyssey Thera (OT) 24-hour HEK293T Protein-Complementation Assay for Estrogen Receptor-alpha/-alpha Homodimer (AID 2283349);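 further: hits raise fluorescence above DMSO for agonists and antagonists alike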
Outline: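 HEK293T, stable ERα LBD (aa 310-547) homodimer PCA; 24 h compound exposure; mean fluorescence intensity (nuclear for agonists, nuclear plus cytoplasmic for antagonists) vs vehicle; positive fitting direction, DMSO baseline.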

[12] = target: Androgen Receptor/SRC-1 Co-activator, AR (gene 367) (UniProt P10275); assay: OT_AR_ARSRC1_0960: Odyssey Thera (OT) 16-hour HEK293T Protein-Complementation Assay for Androgen Receptor/SRC-1 Co-activator (AID 2283353);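 further: actives raise the signal above DMSO so potency reflects increased AR and SRC-1 complex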
Androgen Receptor/SRC-1 Co-activator, AR (gene 367), sequence (P10275 whole entry, looked up, the tested form may be a part): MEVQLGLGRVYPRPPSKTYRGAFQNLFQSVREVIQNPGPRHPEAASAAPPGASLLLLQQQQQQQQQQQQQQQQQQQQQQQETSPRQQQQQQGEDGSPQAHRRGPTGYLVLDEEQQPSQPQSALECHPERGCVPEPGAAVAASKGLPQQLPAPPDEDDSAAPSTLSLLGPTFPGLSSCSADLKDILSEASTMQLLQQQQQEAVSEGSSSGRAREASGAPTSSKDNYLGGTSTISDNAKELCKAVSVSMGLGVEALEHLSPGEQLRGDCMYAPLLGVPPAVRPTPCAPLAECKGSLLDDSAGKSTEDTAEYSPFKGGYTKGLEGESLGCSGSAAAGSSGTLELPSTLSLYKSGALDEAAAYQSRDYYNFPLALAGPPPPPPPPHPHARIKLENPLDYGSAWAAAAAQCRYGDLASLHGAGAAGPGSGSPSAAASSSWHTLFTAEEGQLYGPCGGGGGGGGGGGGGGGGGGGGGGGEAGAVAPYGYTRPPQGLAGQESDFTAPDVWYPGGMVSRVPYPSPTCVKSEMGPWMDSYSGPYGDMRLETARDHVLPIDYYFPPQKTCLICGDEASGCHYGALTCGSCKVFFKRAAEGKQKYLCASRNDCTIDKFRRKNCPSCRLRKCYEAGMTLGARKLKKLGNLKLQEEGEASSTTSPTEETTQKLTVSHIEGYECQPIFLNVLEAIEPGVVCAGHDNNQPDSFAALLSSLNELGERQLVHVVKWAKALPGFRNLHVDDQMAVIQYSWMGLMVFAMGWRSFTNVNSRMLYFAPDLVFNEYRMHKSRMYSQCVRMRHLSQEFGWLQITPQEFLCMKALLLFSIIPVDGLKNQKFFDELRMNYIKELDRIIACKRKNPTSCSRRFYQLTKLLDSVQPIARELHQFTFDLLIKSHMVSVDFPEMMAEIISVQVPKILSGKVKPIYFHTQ
Outline: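 Stable HEK293T line carries AR and SRC-1 each linked to a Venus fragment; chemicals are applied for 16 h, cells imaged at two wavelengths, and the 488 nm nucleus/cytoplasm ratio is taken as the signal, rising relative to DMSO.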

[13] = target: Androgen Receptor/SRC-1 Co-activator, AR (gene 367) (UniProt P10275); assay: OT_AR_ARSRC1_0480: Odyssey Thera (OT) 8-hour HEK293T Protein-Complementation Assay for Androgen Receptor/SRC-1 Co-activator (AID 2283354);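 further: hits raise the complementation signal above DMSO so AC50 marks enhancers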
Outline: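 Reconstituted split-Venus YFP signal from AR–SRC-1 interaction, read by imaging 8 h post-dose in stable HEK293T lines. The 488 nm nucleus-to-cytoplasm ratio (≥400 cells/image) was fitted upward against DMSO.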

[14] = target: chimpanzee Androgen Receptor (AR), AR (gene 747460) (UniProt O97775); assay: NVS_NR_cAR: NovaScreen (NVS) Nuclear Receptor Binding Assay for chimpanzee Androgen Receptor (AR) (AID 2283346);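 further: radioligand displacement from AR measured by scintillation counting in a cell-free assay; a loss of bound radioligand signal versus DMSO counts as binding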
Outline: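 Cell-free competition binding with insect-cell (Sf9/Sf21) extracted chimpanzee AR; scintillation signal from lysate at 72 h. Screened in duplicate at 25 uM, then concentration-response for actives; fitting relative to DMSO.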

[15] = target: Bile acid receptor (Homo sapiens) (UniProt Q96RI1); assay: NVS_NR_hFXR_Agonist: NovaScreen (NVS) Nuclear Receptor Binding Assay for human Farnesoid X Receptor Agonism (FXR) (AID 2283347)
Bile acid receptor (Homo sapiens), sequence (Q96RI1 whole entry, looked up): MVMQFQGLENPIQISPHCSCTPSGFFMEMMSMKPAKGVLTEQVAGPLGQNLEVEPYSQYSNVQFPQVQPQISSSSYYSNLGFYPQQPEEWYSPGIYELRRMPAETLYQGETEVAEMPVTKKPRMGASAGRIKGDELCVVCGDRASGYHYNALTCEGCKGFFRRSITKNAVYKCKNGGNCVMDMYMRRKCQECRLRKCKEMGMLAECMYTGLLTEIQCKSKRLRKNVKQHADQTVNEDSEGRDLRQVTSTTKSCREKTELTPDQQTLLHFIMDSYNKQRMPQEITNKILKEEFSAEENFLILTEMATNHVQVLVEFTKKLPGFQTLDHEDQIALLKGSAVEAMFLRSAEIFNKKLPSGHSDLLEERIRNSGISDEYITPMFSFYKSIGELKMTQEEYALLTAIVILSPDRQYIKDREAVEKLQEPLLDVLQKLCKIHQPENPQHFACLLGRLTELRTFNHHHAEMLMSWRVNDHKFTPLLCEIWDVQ
Outline: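 Agonist-mode FXR assay read by time-resolved FRET 1 h after compound addition, using isolated human receptor protein without cells. Duplicate 25 uM single-point primary screen, concentration series for confirmed actives; DMSO as baseline.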

[16] = target: rat Mineralocorticoid Receptor (MR), Nr3c2 (gene 25672) (UniProt P22199); assay: NVS_NR_rMR: NovaScreen (NVS) Nuclear Receptor Binding Assay for rat Mineralocorticoid Receptor (MR) (AID 2283355)
rat Mineralocorticoid Receptor (MR), Nr3c2 (gene 25672), sequence (P22199 whole entry, looked up): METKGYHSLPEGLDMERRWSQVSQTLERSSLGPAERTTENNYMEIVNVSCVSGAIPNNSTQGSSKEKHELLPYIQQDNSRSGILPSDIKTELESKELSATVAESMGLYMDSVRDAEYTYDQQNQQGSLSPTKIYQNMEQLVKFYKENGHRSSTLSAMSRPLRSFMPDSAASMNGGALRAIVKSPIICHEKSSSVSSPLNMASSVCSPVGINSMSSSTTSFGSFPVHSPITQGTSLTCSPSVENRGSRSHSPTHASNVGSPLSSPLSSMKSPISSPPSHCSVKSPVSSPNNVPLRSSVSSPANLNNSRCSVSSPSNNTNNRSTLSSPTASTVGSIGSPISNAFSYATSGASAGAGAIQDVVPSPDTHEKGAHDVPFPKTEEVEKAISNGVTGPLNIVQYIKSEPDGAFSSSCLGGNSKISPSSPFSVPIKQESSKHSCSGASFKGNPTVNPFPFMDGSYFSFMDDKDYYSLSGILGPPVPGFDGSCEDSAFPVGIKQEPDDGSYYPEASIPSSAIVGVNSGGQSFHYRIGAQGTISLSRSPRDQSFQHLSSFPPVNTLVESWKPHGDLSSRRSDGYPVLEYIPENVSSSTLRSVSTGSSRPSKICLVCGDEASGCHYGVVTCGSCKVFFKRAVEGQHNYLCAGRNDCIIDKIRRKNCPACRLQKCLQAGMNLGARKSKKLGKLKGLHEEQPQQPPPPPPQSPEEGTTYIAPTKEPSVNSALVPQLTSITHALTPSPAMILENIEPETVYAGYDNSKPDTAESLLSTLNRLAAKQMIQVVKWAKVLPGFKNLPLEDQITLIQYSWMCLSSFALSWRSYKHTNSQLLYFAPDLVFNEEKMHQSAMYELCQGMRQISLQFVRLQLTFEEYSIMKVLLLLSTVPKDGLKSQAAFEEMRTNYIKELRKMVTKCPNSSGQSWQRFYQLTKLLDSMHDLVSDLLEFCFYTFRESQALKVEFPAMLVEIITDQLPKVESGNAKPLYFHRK
Outline: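 Primary HTS ran in duplicate at a single 25 uM concentration, with concentration-series follow-up for actives. Receptor source: adrenalectomized rat brain supernatant, cell-free. Radioligand displacement read by scintillation at 24 h, relative to DMSO baseline.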

[17] = target: bovine Gamma-Aminobutyric Acid Type A Receptor Agonist (GABAR Agonist), GABRA1 (gene 780973) (UniProt P08219); assay: NVS_LGIC_bGABAR_Agonist: NovaScreen (NVS) Ligand-Gated Ion Channel Assay for bovine Gamma-Aminobutyric Acid Type A Receptor Agonist (GABAR Agonist) (AID 2283338)
Outline: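 Radioligand binding to bovine cerebellar membranes in agonist format, read by filter-based scintillation counting after 1 h. Primary screen in duplicate at 25 uM, with actives followed in concentration series. Gain of signal versus DMSO.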

[18] = target: Bile acid receptor (Homo sapiens) (UniProt Q96RI1); assay: NVS_NR_hFXR_Antagonist: NovaScreen (NVS) Nuclear Receptor Binding Assay for human Farnesoid X Receptor Antagonism (FXR) (AID 2283350)
Outline: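 Antagonist-format time-resolved FRET binding assay with extracted human receptor protein, read 1 hour after compound addition. Compounds first screened at 25 uM in duplicate, then actives tested in concentration series, with loss of signal relative to DMSO.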

Measured: AC50

CCOP(=S)(Oc1ccc([N+](=O)[O-])cc1)c1ccccc1 (centres undefined)
inactive: [1]
active: NCBI gene 100848466 10.4 µM | [2] 14.8 µM | [3] 19.2 µM | [4] 14.1 µM | [5] 26.4 µM

CCCN(CCC)c1c([N+](=O)[O-])cc(C(C)C)cc1[N+](=O)[O-]
active: [2] 36.8 µM | [3] 50 µM | [4] 56.9 µM
inactive: [6] | [1] | [7] | [5]

c1ccc(OP(Oc2ccccc2)Oc2ccccc2)cc1
inactive: [8] | [1] | [7] | [2] | [3] | [4] | [5]

CC(C)Nc1ccc(Nc2ccccc2)cc1
inactive: [9] | [7]

CCCCOCCOP(=O)(OCCOCCCC)OCCOCCCC
active: [10] 7.47 µM and 7.45 µM
inactive: [9] | [11] | [2] | [4] | [5]

CCCCC(CC)COP(=O)(Oc1ccccc1)Oc1ccccc1 (centres undefined)
active: [10] 2.93 µM | [3] 12.2 µM | [4] 50 µM
inactive: [10] | [9] | [11] | [2] | [12] | [13] | [5]

CCC(C)(C)c1ccc(O)cc1
inactive: [1] | [7]
active: [14] 25 µM | [2] 8.61 µM | [3] 2.68 µM | [4] 7.2 µM | [5] 2.41 µM

Cc1cc(C)c(C(=O)P(=O)(c2ccccc2)c2ccccc2)c(C)c1
inactive: [10]

CO/N=C(/C(=O)OC)c1ccccc1COc1ccccc1C
active: [10] 0.947 µM | [11] 76.4 µM | [2] 50 µM
inactive: [1] | [7] | [12] | [13]

CC(C)(C)OOC(C)(C)C
inactive: [6] | [15] | [11] | [2] | [3] | [4] | [5]

CSC(C)(C)C=NO
inactive: NCBI gene 100848466 | [2]
active: [16] 4.44 µM

CC(Cl)(Cl)C(=O)O
inactive: [1] | [7] | [11] | [2] | [3] | [4] | [5]

CCOP(=S)(NC(C)C)Oc1ccccc1C(=O)OC(C)C (centres undefined)
inactive: [10] | [16]

Nc1ccc2ccccc2c1
inactive: [2] | [3] | [4] | [5]
active: [10] 7.21 µM

CCCCN(CCCC)N=O
inactive: [17] | [11] | [18] | [3] | [4]

O=P1(N(CCCl)CCCl)NCCCO1 (centres undefined)
inactive: [1] | [7] | [2] | [3] | [4] | [5]
active: [7] 15.7 µM

ClC1=C(Cl)C2(Cl)C3C(Cl)C(Cl)CC3C1(Cl)C2(Cl)Cl (centres undefined)
active: [12] 38.1 µM | [13] 48.4 µM
inactive: [6] | [1] | [15] | [7] | [11] | [4] | [5]

CCCCc1ccccc1
inactive: [18]
